Data published in PubChem BioAssay (EPA / NIEHS).
Records with an inconclusive call do not appear. The source made the active and inactive calls. The calls were made as follows: active = hit-call score of the fitted dose curve at least 0.9, where 1 is the maximum; inconclusive = response in the unintended direction; inactive = score below 0.9.

Assays:
[1] = ATG_Hpa5_TRANS: Attagene TRANS-FACTORIAL HepG2 Assay for human GAL4-Hpa5 Hepatocyte Transcription Factor Basal Promoter (AID 2282975); conditions: HepG2 Attagene GAL4-Hpa5 transcription reporter;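 also: hits are increases in reporter mRNA over DMSO baseline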
Method in brief: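 Gain-of-signal versus DMSO is fitted for reporter mRNA quantified by RT-PCR and capillary electrophoresis after 24 h exposure. This endpoint is an internal background marker in transiently transfected HepG2 cells carrying GAL4-UAS reporter units.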

[2] = target: Oxysterols receptor LXR-alpha (Homo sapiens) (UniProt Q13133); assay: ATG_LXRa_TRANS: Attagene TRANS-FACTORIAL HepG2 Assay for human Liver X Receptor alpha (LXRa) (AID 2282980); conditions: HepG2 Attagene TRANS reporter, LXRa transactivation
Method in brief: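 Transient HepG2 transfectants, 24 h dosing, RT-PCR/CE mRNA reporter quantitation; gain-of-signal vs DMSO.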

[3] = target: Hepatocyte nuclear factor 4-alpha (Homo sapiens) (UniProt P41235); assay: ATG_HNF4a_TRANS: Attagene TRANS-FACTORIAL HepG2 Assay for human Hepatocyte Nuclear Factor 4 alpha (HNF4a) (AID 2282982); conditions: HepG2 HNF4a transactivation reporter, mRNA readout
Method in brief: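 Using HepG2 liver cells transfected with GAL4-UAS reporter units, chemical-induced mRNA increases were assessed after 24 hours. Fluorescent RT-PCR fragments were separated by capillary electrophoresis and compared with DMSO negative controls.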

[4] = ATG_M_06_TRANS: Attagene TRANS-FACTORIAL HepG2 Assay for M06 Transcription Factor (Internal Marker) (AID 2282983); conditions: HepG2 Attagene TRANS M06 internal marker reporter
Method in brief: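 Human liver HepG2 cells bearing transiently transfected chimeric NR-GAL4 reporter units were treated with chemicals for 24 h. Total RNA was reverse-transcribed, reporter sequences amplified and labelled, then quantified by capillary electrophoresis. Activity was fitted upward relative to DMSO.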

[5] = ATG_M_32_TRANS: Attagene TRANS-FACTORIAL HepG2 Assay for M32 Transcription Factor (Internal Marker) (AID 2282984); conditions: HepG2 Attagene TRANS M32 internal marker reporter;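 also: transcript level of a background control reporter unit measured by RT-PCR and capillary electrophoresis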
Method in brief: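 Fluorescence-detected mRNA induction, HepG2 liver cells, 24 h after dosing. Multiple GAL4-UAS reporter units introduced by transient transfection; background-control endpoint analysed for gain of signal against DMSO.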

[6] = target: Oxysterols receptor LXR-beta (Homo sapiens) (UniProt P55055); assay: ATG_LXRb_TRANS: Attagene TRANS-FACTORIAL HepG2 Assay for human Liver X Receptor beta (LXRb) (AID 2282981); conditions: HepG2 Attagene TRANS GAL4-LXRb reporter, mRNA
Method in brief: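 Liver-derived HepG2 cells transfected with Gal4-responsive reporters were dosed for 24 h. Activation was scored as rise in reporter mRNA, by RT-PCR and capillary electrophoresis, above DMSO baseline.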

[7] = target: Glucocorticoid receptor (Homo sapiens) (UniProt P04150); assay: ATG_GR_TRANS: Attagene TRANS-FACTORIAL HepG2 Assay for human Glucocorticoid Receptor (GR) (AID 2282978); conditions: HepG2 Attagene TRANS GR reporter, mRNA transcription;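 also: activators score as hits since higher reporter transcript over DMSO is fitted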
Method in brief: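 Transient MRTU transfection of HepG2 (GAL4-UAS reporters, exogenous NR-GAL4 chimeras), 24 h dosing. Readout: reporter transcript via RT-PCR + capillary electrophoresis fluorescence. Positive direction vs DMSO baseline.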

[8] = target: Estrogen-related receptor gamma (Homo sapiens) (UniProt P62508); assay: ATG_ERRg_TRANS: Attagene TRANS-FACTORIAL HepG2 Assay for human Estrogen-Related Receptor gamma (ERRg) (AID 2282977); conditions: HepG2 Attagene TRANS reporter, ERRg transactivation;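 also: hits increase reporter signal over DMSO so potencies reflect activators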
Method in brief: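 Readout: fluorescent reporter-mRNA fragments resolved by capillary electrophoresis after RT-PCR and HpaI cut. Cells: transiently transfected HepG2 carrying GAL4-UAS reporters driven by exogenous NR-Gal4 chimeras, dosed 24 h. Activity fitted upward relative to DMSO baseline.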

Measured: outcome

Sequence of Estrogen-related receptor gamma (Homo sapiens) (P62508 whole entry, looked up, the tested form may be a part): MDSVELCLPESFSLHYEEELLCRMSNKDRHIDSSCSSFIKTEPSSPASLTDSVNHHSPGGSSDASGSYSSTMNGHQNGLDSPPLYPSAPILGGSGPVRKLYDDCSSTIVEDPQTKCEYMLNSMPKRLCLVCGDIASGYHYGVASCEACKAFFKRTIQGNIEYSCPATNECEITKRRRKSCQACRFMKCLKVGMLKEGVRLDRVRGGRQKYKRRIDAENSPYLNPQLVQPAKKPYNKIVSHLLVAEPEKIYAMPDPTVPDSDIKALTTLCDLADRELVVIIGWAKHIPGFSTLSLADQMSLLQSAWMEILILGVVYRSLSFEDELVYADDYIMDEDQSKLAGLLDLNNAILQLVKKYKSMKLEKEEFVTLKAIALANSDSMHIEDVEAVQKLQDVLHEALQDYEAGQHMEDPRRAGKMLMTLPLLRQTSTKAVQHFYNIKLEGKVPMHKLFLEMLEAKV
Sequence of Oxysterols receptor LXR-alpha (Homo sapiens) (Q13133 whole entry, looked up): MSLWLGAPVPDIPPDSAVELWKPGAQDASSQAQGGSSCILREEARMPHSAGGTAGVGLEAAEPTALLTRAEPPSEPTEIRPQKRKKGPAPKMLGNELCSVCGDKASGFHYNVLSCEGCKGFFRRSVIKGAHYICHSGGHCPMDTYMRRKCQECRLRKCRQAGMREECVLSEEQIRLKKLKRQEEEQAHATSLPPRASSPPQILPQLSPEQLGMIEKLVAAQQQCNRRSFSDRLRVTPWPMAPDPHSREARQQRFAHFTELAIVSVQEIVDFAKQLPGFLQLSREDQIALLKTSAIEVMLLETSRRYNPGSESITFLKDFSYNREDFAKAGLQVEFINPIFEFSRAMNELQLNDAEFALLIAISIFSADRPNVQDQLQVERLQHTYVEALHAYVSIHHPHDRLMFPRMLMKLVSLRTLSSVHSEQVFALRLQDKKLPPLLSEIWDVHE
Sequence of Oxysterols receptor LXR-beta (Homo sapiens) (P55055 whole entry, looked up, the tested form may be a part): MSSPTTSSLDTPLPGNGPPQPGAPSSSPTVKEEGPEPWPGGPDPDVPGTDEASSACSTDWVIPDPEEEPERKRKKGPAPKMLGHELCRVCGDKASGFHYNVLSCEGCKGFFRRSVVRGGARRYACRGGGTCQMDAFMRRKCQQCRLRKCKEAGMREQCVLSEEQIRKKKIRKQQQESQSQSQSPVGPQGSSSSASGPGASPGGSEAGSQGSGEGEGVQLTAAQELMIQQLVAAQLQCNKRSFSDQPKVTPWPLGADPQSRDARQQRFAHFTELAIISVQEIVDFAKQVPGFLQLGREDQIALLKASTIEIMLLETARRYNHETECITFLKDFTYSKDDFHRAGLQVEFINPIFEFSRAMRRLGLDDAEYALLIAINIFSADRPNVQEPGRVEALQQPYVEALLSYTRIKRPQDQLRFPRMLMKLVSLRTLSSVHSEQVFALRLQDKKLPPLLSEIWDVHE
Sequence of Hepatocyte nuclear factor 4-alpha (Homo sapiens) (P41235 whole entry, looked up, the tested form may be a part): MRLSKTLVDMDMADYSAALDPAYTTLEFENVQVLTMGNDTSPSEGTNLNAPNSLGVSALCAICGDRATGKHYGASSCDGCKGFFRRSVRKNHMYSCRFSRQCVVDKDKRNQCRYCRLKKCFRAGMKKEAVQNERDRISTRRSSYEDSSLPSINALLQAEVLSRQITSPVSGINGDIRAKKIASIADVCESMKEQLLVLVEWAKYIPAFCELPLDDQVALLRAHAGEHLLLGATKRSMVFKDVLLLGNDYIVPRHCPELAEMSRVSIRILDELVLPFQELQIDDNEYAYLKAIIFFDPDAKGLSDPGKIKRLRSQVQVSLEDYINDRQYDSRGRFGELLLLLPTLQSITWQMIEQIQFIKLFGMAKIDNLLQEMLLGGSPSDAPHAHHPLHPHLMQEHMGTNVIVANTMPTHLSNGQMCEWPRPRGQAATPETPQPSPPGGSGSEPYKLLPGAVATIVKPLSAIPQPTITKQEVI
Sequence of Glucocorticoid receptor (Homo sapiens) (P04150 whole entry, looked up, the tested form may be a part): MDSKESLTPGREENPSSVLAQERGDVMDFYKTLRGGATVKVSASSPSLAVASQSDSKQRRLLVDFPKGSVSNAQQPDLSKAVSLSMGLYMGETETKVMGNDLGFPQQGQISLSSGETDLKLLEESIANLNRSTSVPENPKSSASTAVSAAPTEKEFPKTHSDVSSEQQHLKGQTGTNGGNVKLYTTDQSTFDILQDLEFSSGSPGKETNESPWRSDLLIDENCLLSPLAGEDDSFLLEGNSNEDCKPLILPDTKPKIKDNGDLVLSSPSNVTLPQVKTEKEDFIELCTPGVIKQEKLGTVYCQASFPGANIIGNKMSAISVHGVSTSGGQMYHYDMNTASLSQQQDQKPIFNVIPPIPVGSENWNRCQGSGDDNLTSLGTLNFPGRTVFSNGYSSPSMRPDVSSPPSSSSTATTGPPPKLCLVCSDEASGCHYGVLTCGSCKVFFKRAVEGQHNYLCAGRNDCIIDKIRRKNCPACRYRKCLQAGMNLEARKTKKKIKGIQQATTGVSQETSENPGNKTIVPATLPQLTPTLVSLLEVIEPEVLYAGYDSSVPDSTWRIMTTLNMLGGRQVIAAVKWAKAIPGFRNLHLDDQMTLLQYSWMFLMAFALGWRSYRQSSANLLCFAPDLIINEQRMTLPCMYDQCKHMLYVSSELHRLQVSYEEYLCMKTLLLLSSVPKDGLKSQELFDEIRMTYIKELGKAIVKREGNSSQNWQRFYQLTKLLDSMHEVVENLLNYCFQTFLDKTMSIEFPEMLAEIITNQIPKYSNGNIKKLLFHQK

CC(C)Nc1nc(Cl)nc(NC(C)C)n1
inactive: [1] | [2] | [3] | [4] | [5]

O=C(O)c1c(Cl)ccc2cc(Cl)cnc12
inactive: [6]

CCCN(CC)CC1COC2(CCC(C(C)(C)C)CC2)O1 (stereo not given)
inactive: [1] | [7] | [2] | [3] | [5]

CC1(C)CON(Cc2ccccc2Cl)C1=O
inactive: [1] | [2] | [3] | [5]

Nc1c(Cl)c(F)nc(OCC(=O)O)c1Cl
inactive: [8] | [7] | [4]

CCOP(=O)(OCC)Oc1nc(Cl)c(Cl)cc1Cl
inactive: [1] | [7] | [2] | [4] | [5]

OC(c1ccc(Cl)cc1)(c1ccc(Cl)cc1)C(Cl)(Cl)Cl
inactive: [7] | [3] | [4]

Cn1c(-c2ccccc2)cc(-c2ccccc2)[n+]1C
inactive: [2] | [6] | [3] | [5]

Nc1cnn(-c2ccccc2)c(=O)c1Cl
inactive: [1] | [2] | [5]

CCNC(=O)NC(=O)C(C#N)=NOC
inactive: [8] | [3]

COc1ccc(-c2ccccc2)cc1NNC(=O)OC(C)C
inactive: [8] | [7] | [6] | [4]

COCC(C)N(C(=O)CCl)c1c(C)csc1C (stereo not given)
inactive: [6] | [4] | [5]

CCN(CC)c1nc(C)cc(OP(=S)(OC)OC)n1
inactive: [1] | [3] | [5]
